Experimental data reported in PubChem BioAssay (Tox21).
Inconclusive results are not listed. The source made the active and inactive calls. Unless noted, the call rests on the fitted dose curve; in most records, active means well fitted curve in the direction sought with a large enough effect in the repeat runs; inconclusive means weak or mixed curves; inactive means no such curve, though single readings can be large; an effect the other way counts as inactive or inconclusive.

Columns and labels:
[1] = qHTS assay for small molecule agonists of the p53 signaling pathway (AID 651631; calls by dose curve; further: nearly all actives have a fitted effect of over 15% in size)
In short: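 Agonist mode screen using a stably integrated beta-lactamase gene under p53 response elements in HCT-116 cells. Compound exposure lasts 16 h at 37 °C; fluorescence intensity is measured following 2 h FRET substrate loading.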

[2] = qHTS assay for small molecule agonists of the p53 signaling pathway - cell viability (AID 651633; calls by dose curve;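 further: p53RE-bla HCT reporter cells with a stable beta-lactamase p53 reporter; series mostly up to about 83 µM; nearly all actives have a fitted effect of over 30% in size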)
In short: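 Viability counter-read: CellTiter-Glo luminescence (30 min, room temperature) in the same p53RE-bla plates. These plates had been exposed to compounds for 16 h at 37 C.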

[3] = qHTS assay to test for compound auto fluorescence at 535 nm (green) in HepG2 cells (AID 720675)
[4] = qHTS assay to test for compound auto fluorescence at 460 nm (blue) in HEK293 cells (AID 720678)
In short: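 Intrinsic compound fluorescence is recorded in live HEK293 cultures after overnight incubation at 37C, 5% CO2, using excitation 405 nm and emission 460 nm. Values are referenced to triamterene.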

[5] = qHTS assay to test for compound auto fluorescence at 590 nm (red) in HEK293 cells (AID 720679)
In short: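 Red autofluorescence, HEK293 cells: 2,000 cells/well; attach 4-5 hr 37C; add 23 nL cpd or DMSO; incubate o/n 37C 5% CO2; read Ex540/Em590; Rose Bengal sodium reference.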

[6] = qHTS assay to test for compound auto fluorescence at 535 nm (green) in HEK293 cells (AID 720680)
[7] = qHTS assay to test for compound auto fluorescence at 535 nm (green) in HEK293 cell free culture (AID 720682)
In short: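 No cells present: wells hold DMEM supplemented with 10% FBS, into which compound or vehicle is pinned. Green emission is then recorded (485 nm excitation, 535 nm emission) and scaled to fluorescein.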

[8] = qHTS assay to test for compound auto fluorescence at 590 nm (red) in HEK293 cell free culture (AID 720683)
In short: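 Red-channel autofluorescence of compounds in culture medium (DMEM, 10% FBS), no cells, measured at 540/590 nm. Rose Bengal sodium is the reference fluorophore for equivalence.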

[9] = qHTS assay to test for compound auto fluorescence at 590 nm (red) in HepG2 cell free culture (AID 720684)
In short: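 Cell-free; medium MEM + 10% FBS; compound or DMSO added by pintool; read Ex 540/Em 590 nm; Rose Bengal sodium as red reference fluorophore.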

[10] = qHTS assay to test for compound auto fluorescence at 460 nm (blue) in HepG2 cell free culture (AID 720685)
In short: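 Cell-free plates of MEM plus 10% FBS received 23 nL compound or DMSO vehicle; blue-channel (405/460 nm) intensity scored against triamterene as reference fluorophore.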

[11] = qHTS assay to test for compound auto fluorescence at 535 nm (green) in HepG2 cell free culture (AID 720686)
[12] = qHTS assay to test for compound auto fluorescence at 460 nm (blue) in HepG2 cells (AID 720687)
In short: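 Blue-channel autofluorescence (Ex/Em 405/460 nm, triamterene-equivalent) was measured after 1 hr compound exposure at 37 C, 5% CO2. Cells were HepG2, plated overnight at 37 C in MEM plus 10% FBS.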

[13] = target: Glucocorticoid receptor (Homo sapiens) (UniProt P04150); assay: qHTS assay to identify small molecule agonists of the glucocorticoid receptor (GR) signaling pathway (AID 720691; active means well fitted activation curve with a large enough effect in the signal ratio in the repeat runs, not every such curve was filed as active; the % refers to the signal ratio)
Glucocorticoid receptor (Homo sapiens), sequence (P04150 whole entry, looked up): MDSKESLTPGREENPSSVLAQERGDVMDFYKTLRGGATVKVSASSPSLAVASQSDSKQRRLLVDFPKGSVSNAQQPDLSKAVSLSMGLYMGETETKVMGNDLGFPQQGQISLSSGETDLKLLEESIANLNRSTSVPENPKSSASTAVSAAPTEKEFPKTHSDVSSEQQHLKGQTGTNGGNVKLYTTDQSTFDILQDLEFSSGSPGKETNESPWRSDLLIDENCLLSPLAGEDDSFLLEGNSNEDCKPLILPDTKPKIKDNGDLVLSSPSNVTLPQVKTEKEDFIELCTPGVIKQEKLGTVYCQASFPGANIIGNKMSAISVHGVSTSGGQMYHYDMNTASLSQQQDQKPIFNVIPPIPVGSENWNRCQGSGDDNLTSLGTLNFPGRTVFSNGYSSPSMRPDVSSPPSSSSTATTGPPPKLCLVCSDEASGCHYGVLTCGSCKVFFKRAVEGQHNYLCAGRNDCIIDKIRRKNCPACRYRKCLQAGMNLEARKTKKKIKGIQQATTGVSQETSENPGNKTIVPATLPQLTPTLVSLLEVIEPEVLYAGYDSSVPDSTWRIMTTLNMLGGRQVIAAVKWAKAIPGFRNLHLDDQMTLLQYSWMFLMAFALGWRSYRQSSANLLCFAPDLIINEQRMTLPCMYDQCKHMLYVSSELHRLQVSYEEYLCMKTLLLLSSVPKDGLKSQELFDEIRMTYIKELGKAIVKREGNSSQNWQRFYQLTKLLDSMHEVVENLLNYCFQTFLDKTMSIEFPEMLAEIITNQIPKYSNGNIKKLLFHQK
In short: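 Cells: GR-bla HeLa, endogenous GR with stably integrated GRE-beta-lactamase reporter. Treatment 18 h, 37 C, compounds delivered in DMSO. Detection via LiveBLAzer B/G FRET substrate, 2 h RT, fluorescence intensity.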

[14] = target: Glucocorticoid receptor (Homo sapiens) (UniProt P04150); assay: qHTS assay to identify small molecule antagonists of the glucocorticoid receptor (GR) signaling pathway (AID 720692; active means well fitted inhibition curve with a large enough effect in the signal ratio in the repeat runs, not every such curve was filed as active; the % refers to the signal ratio)
In short: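 Quantitative HTS in antagonist format: HeLa cells expressing endogenous GR and a stably integrated GRE-bla reporter, stimulated with 5 nM dexamethasone (final) alongside test compounds for 18 h.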

[15] = qHTS assay for small molecules that induce genotoxicity in human embryonic kidney cells expressing luciferase-tagged ATAD5 (AID 651632); further: nearly all actives have a fitted effect of over 15% in size
In short: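 Quantitative HTS in HEK293T expressing luciferase-tagged ATAD5, whose levels rise upon DNA damage. Exposure ran 16 hr at 37C and 5% CO2, with luminescence read 30 min after Amplite addition at room temperature.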

[16] = qHTS assay for small molecules that induce genotoxicity in human embryonic kidney cells expressing luciferase-tagged ATAD5 - cell viability (AID 651634; calls by dose curve; further: nearly all actives have a fitted effect of over 25% in size)
In short: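 After 15.5 hr incubation with compound at 37C, 5% CO2, HEK293T ATAD5-luciferase cells received CellTiter-Fluor reagent; fluorescence intensity was quantified following 30 min at 37C.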

[17] = qHTS assay for small molecule disruptors of the mitochondrial membrane potential - cell viability (AID 720634; calls by dose curve;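 further: human HepG2 liver cancer cells; series mostly up to about 83 µM; nearly all actives have a fitted effect of over 20% in size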)
In short: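 ATP-based luminescent viability readout (CellTiter-Glo, 30 min, room temperature) in HepG2 cells multiplexed with the m-MPI membrane potential dye; compound exposure lasted 1 hr at 37 C.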

[18] = qHTS assay to test for compound auto fluorescence at 460 nm (blue) in HEK293 cell free culture (AID 720681)
In short: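 Blue fluorescence (Ex 405/Em 460 nm, triamterene-equivalent) was read immediately after pin transfer of compound or DMSO into medium (DMEM, 10% FBS) without cells.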

[19] = qHTS assay for small molecule disruptors of the mitochondrial membrane potential (AID 720635)
In short: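 Mitochondrial membrane potential tracked with Mito-MPS dye, red aggregates (ex 540/em 590 nm) against green monomers (ex 490/em 535 nm). Compound treatment 1 hr at 37C, dye 30 min in HepG2.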

[20] = qHTS assay to test for compound auto fluorescence at 590 nm (red) in HepG2 cells (AID 720674)
In short: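 Red autofluorescence (Ex/Em 540/590 nm, Rose Bengal sodium equivalents) was measured in HepG2 cells, 2,000 per well in MEM plus 10% FBS, plated overnight at 37 C. Readings were taken 1 hr after adding 23 nL compound or DMSO, at 37 C and 5% CO2.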

Measured: Potency

C1CCOC1
not listed: [15] | [16] | [17] | [18] | [19] | [20]
inactive: all other assays above

C=CCCCCCCCCO
not listed: [2] | [12] | [19] | [20]
inactive: all other assays above

FC(F)(F)C(F)(F)C(F)(F)C(F)(F)C(F)(F)C(F)(F)C(F)(F)C(F)(F)Br
not listed: [2] | [5] | [16]
inactive: all other assays above

NCCC(O)(P(=O)(O)O)P(=O)(O)O
not listed: [2] | [13]
inactive: all other assays above

CC(C)(CO)[C@@H](O)C(=O)NCCC(=O)O
not listed: [2] | [5] | [12] | [13] | [14] | [18]
inactive: all other assays above

COc1cc2c(cc1N)oc1ccccc12
not listed: [2] | [17] | [18] | [19]
inactive: all other assays above

O=C1CCC(C2CCCCC2)CC1
not listed: [2] | [5] | [20]
inactive: all other assays above

CCCCCCCCOC(=O)CCCCCCCCC(=O)OCCCCCCCC
not listed: [2] | [13] | [19]
inactive: all other assays above

CCC1(C)NC(=O)NC1=O (stereo unspecified)
not listed: [2] | [5] | [13] | [14] | [19]
inactive: all other assays above

CCCN(CCC)C(=O)C(CCC(=O)O)NC(=O)c1ccccc1 (stereo unspecified)
not listed: [2] | [14] | [19]
inactive: all other assays above

O=C1N(c2ccccc2)c2ccccc2C1(Cc1ccncc1)Cc1ccncc1
not listed: [2] | [5]
inactive: all other assays above

CCN(CC)C(=O)N(CC)CC
not listed: [2] | [4] | [16] | [18]
inactive: all other assays above

Nc1ccc2ccccc2c1S(=O)(=O)O
not listed: [13] | [14] | [15] | [16]
inactive: all other assays above

CCOc1ccc2nc(N)sc2c1
not listed: [7] | [15] | [16] | [17] | [19]
inactive: all other assays above

CC(C)NCC(O)COc1ccc(CCOCC2CC2)cc1 (stereo unspecified)
not listed: [2] | [4] | [5] | [15] | [18]
inactive: all other assays above
